Data taken from PubChem BioAssay.
Activity calls are given as the source filed them.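 The calls were made as follows, unless noted: active = calcium signal rise above buffer-control mean plus 5 SD in both duplicates, and also a hit in the primary screen; inactive = the rest.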

Each molecule was assayed against Short transient receptor potential channel 6 (Mus musculus) (UniProt Q61143) (assay: TRPC6 potentiation by TRPC4 potentiator hits, confirmation, selectivity assay for TRPC4 potentiator project, HEK293 cells, membrane potential dye, duplicate (AID 434952;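 active = compound raising the membrane signal above positive-control mean plus 3 SD in both repeats, and a primary screen hit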)). Settings: HEK293 TRPC6, membrane potential dye fluorescence, at 10 µM, maximal acetylcholine added after compound.
Sequence of Short transient receptor potential channel 6 (Mus musculus) (Q61143 whole entry, looked up): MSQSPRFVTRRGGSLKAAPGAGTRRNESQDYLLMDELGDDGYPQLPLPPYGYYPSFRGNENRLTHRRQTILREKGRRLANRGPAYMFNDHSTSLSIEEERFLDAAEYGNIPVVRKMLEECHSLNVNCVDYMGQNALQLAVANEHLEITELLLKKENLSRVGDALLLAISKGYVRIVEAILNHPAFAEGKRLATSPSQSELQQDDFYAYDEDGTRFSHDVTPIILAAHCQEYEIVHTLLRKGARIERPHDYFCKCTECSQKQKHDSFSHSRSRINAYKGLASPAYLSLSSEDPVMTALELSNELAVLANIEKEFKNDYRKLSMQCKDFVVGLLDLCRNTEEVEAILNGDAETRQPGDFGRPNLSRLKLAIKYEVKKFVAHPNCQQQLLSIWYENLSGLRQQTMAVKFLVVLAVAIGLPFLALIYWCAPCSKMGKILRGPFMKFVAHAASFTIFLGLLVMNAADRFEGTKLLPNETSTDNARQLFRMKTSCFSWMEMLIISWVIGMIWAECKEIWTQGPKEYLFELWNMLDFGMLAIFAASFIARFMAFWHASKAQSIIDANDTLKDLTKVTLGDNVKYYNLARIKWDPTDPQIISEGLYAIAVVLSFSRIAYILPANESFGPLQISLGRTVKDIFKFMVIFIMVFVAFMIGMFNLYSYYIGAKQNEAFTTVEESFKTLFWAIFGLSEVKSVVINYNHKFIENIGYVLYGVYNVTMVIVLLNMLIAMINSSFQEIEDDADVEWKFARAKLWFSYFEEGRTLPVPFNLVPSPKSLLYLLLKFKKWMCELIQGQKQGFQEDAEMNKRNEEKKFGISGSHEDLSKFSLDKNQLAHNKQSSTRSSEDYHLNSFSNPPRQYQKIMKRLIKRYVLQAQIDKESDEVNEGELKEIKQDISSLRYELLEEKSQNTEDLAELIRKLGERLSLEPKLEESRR

| SMILES | outcome |
| --- | --- |
| Cc1ccccc1Cn1c(=N)n(CC(O)c2ccco2)c2ccccc21 (stereo not drawn) | inactive |
| CN1CCN(c2ccc(NC(=O)c3ccc(-c4ccc(Cl)cc4)o3)cc2)CC1 | inactive |
| COc1cc(C(F)(F)F)nc2c(Br)c(C(C)(C)C)nn12 | inactive |
| Clc1cccc(C[n+]2cc(-c3ccccc3)n3c2CCC3)c1 | inactive |
| COC(=O)c1ccc(CSc2nc3ccccc3c(=O)n2CC(C)C)o1 | inactive |
| CN(C)c1ccc(NC(=O)CN2C3CCCC2CC(NC(=O)c2ccccc2)C3)cc1 (stereo not drawn) | inactive |
| Cc1ccn2c(CNCCCn3cccn3)c(C(=O)N3CCCCCC3)nc2c1 | inactive |
| O=C(O)c1ccc(N/N=C/c2ccc(-c3cccc(Cl)c3)o2)cc1 | inactive |
| NS(=O)(=O)c1ccc(CCNCc2ccccc2OCc2ccc(Cl)cc2)cc1 | inactive |
| CCCCn1c(NCCO)nc2ccccc21 | inactive |
| CCCOc1ccc(-c2nc(SCc3ccccc3)[nH]c(=O)c2C#N)cc1OC | inactive |
| NC(=O)c1nsc(C(=O)N(Cc2ccccc2Cl)C(C(=O)NCC2CCCO2)c2ccc(O)cc2)c1N (stereo not drawn) | inactive |
| N#Cc1cccc2c1-c1ccccc1/C2=N/NC(N)=O | inactive |
| CCCn1c(NC(=O)c2ccc(Cl)c(S(=O)(=O)N3CCCC3)c2)nc2ccccc21 | inactive |
| CCOC(=O)C(C)Sc1nc2c(c(=O)[nH]c(=O)n2C)n1Cc1ccc(Cl)cc1 (stereo not drawn) | inactive |
| OCCNc1nc2ccccc2n1CCN1CCCCC1 | inactive |
| Cc1cc(N2CCC(C)CC2)nc2cccc(O)c12 | inactive |
| CCCN1C2=NCCN2c2cc(C)c(C)cc21 | inactive |
| COc1ccc(C2NC(C(=O)O)Cc3c2[nH]c2ccccc32)cc1CN1CCN(c2ccc(F)cc2)CC1 (stereo not drawn) | inactive |
| COc1cc(CNC2CCCC2)cc(Cl)c1OCc1ccc(F)cc1 | inactive |

| SMILES | outcome |
| --- | --- |
| CC1CCN(C(C)C(=O)Nc2ccccc2-c2ccccc2)CC1 (stereo not drawn) | inactive |
| COc1cccc(C(=O)C2CCCN(Cc3cccn3-c3ccccn3)C2)c1 (stereo not drawn) | inactive |
| N=c1c2c(n(Cc3ccccc3)c3c1CCC3)CCC2 | inactive |
| OCC1(CCCc2ccccc2)CCN(Cc2cc(F)ccc2F)CC1 | inactive |
| N#Cc1c(NC(=O)C2CC(Cl)=CCC2C(=O)O)sc2c1CCCCC2 (stereo not drawn) | inactive |
| c1ccc2[nH]c(CCCCc3nc4ccccc4[nH]3)nc2c1 | inactive |
| CN(C)CCN1C(=O)C2C(C(=O)Nc3cc(Cl)cc(Cl)c3)C3C=CC2(O3)C1C(=O)NC1CCCCC1 (stereo not drawn) | inactive |
| CCc1cccc(OCC(=O)Nc2ccc(C(=O)O)cc2NC(=O)COc2cccc(CC)c2)c1 | inactive |
| CCc1ccc2nc(N=C(N)N)nc(C)c2c1 | inactive |
| C=CCOc1ccc(Br)cc1CNC(C)(C)CO | inactive |
| O=c1c2ccccc2[nH]c(=S)n1CCN1CCN(Cc2ccccc2)CC1 | inactive |
| CN(CC(=O)NC1CCCc2ccccc21)C1CCCCC1 (stereo not drawn) | inactive |
| Cc1cc(C(=O)N/N=C\c2cc(C(C)(C)C)ccc2O)n[nH]1 | inactive |
| CC1(C)CC2CC(C)(CN2C(=O)c2cc(-c3ccc(O)cc3)on2)C1 (stereo not drawn) | inactive |
| OCC1(Cc2ccccc2)CCCN(Cc2cnn(-c3ccccc3)c2)C1 (stereo not drawn) | inactive |
| CCOc1ccccc1CN1CCC(n2nccc2NC(=O)CCc2ccccc2)CC1 | inactive |
| CCCOc1cccc(C(=O)NCCNC(=O)c2ccco2)c1 | inactive |
| Brc1ccc(CN2C3=NCCCN3c3ccccc32)cc1 | inactive |
| Cc1[nH]n(C)c(=O)c1C(=O)c1c(-c2c(Cl)cccc2Cl)noc1C | inactive |

What follows are molecules tested against Short transient receptor potential channel 4 (Mus musculus) (UniProt Q9QUQ5) (assay: calcium flux activators in TRPC4/5HT1a cells, counter-screen for TRPC4 activator project, cell-based, second counter screen, HEK293 TRPC4/5HT1a, Fluo-4 (AID 434977)). Settings: Fluo-4 calcium flux, at 10 µM.

| SMILES | outcome |
| --- | --- |
| Cc1ccccc1Cn1c(=N)n(CC(O)c2ccco2)c2ccccc21 (stereo not drawn) | inactive |
| CN1CCN(c2ccc(NC(=O)c3ccc(-c4ccc(Cl)cc4)o3)cc2)CC1 | inactive |
| COc1cc(C(F)(F)F)nc2c(Br)c(C(C)(C)C)nn12 | inactive |
| Clc1cccc(C[n+]2cc(-c3ccccc3)n3c2CCC3)c1 | inactive |
| COC(=O)c1ccc(CSc2nc3ccccc3c(=O)n2CC(C)C)o1 | inactive |
| CN(C)c1ccc(NC(=O)CN2C3CCCC2CC(NC(=O)c2ccccc2)C3)cc1 (stereo not drawn) | inactive |
| Cc1ccn2c(CNCCCn3cccn3)c(C(=O)N3CCCCCC3)nc2c1 | inactive |
| O=C(O)c1ccc(N/N=C/c2ccc(-c3cccc(Cl)c3)o2)cc1 | inactive |
| NS(=O)(=O)c1ccc(CCNCc2ccccc2OCc2ccc(Cl)cc2)cc1 | inactive |
| CCCCn1c(NCCO)nc2ccccc21 | inactive |
| CCCOc1ccc(-c2nc(SCc3ccccc3)[nH]c(=O)c2C#N)cc1OC | inactive |
| NC(=O)c1nsc(C(=O)N(Cc2ccccc2Cl)C(C(=O)NCC2CCCO2)c2ccc(O)cc2)c1N (stereo not drawn) | inactive |
| N#Cc1cccc2c1-c1ccccc1/C2=N/NC(N)=O | inactive |
| CCCn1c(NC(=O)c2ccc(Cl)c(S(=O)(=O)N3CCCC3)c2)nc2ccccc21 | inactive |
| CCOC(=O)C(C)Sc1nc2c(c(=O)[nH]c(=O)n2C)n1Cc1ccc(Cl)cc1 (stereo not drawn) | inactive |
| OCCNc1nc2ccccc2n1CCN1CCCCC1 | inactive |
| Cc1cc(N2CCC(C)CC2)nc2cccc(O)c12 | inactive |
| CCCN1C2=NCCN2c2cc(C)c(C)cc21 | inactive |
| COc1ccc(C2NC(C(=O)O)Cc3c2[nH]c2ccccc32)cc1CN1CCN(c2ccc(F)cc2)CC1 (stereo not drawn) | inactive |
| COc1cc(CNC2CCCC2)cc(Cl)c1OCc1ccc(F)cc1 | inactive |

| SMILES | outcome |
| --- | --- |
| CC1CCN(C(C)C(=O)Nc2ccccc2-c2ccccc2)CC1 (stereo not drawn) | inactive |
| COc1cccc(C(=O)C2CCCN(Cc3cccn3-c3ccccn3)C2)c1 (stereo not drawn) | inactive |
| N=c1c2c(n(Cc3ccccc3)c3c1CCC3)CCC2 | inactive |
| OCC1(CCCc2ccccc2)CCN(Cc2cc(F)ccc2F)CC1 | inactive |
| N#Cc1c(NC(=O)C2CC(Cl)=CCC2C(=O)O)sc2c1CCCCC2 (stereo not drawn) | inactive |
| c1ccc2[nH]c(CCCCc3nc4ccccc4[nH]3)nc2c1 | inactive |
| CN(C)CCN1C(=O)C2C(C(=O)Nc3cc(Cl)cc(Cl)c3)C3C=CC2(O3)C1C(=O)NC1CCCCC1 (stereo not drawn) | inactive |
| CCc1cccc(OCC(=O)Nc2ccc(C(=O)O)cc2NC(=O)COc2cccc(CC)c2)c1 | inactive |
| CCc1ccc2nc(N=C(N)N)nc(C)c2c1 | inactive |
| C=CCOc1ccc(Br)cc1CNC(C)(C)CO | inactive |
| O=c1c2ccccc2[nH]c(=S)n1CCN1CCN(Cc2ccccc2)CC1 | inactive |
| CN(CC(=O)NC1CCCc2ccccc21)C1CCCCC1 (stereo not drawn) | inactive |
| Cc1cc(C(=O)N/N=C\c2cc(C(C)(C)C)ccc2O)n[nH]1 | inactive |
| CC1(C)CC2CC(C)(CN2C(=O)c2cc(-c3ccc(O)cc3)on2)C1 (stereo not drawn) | inactive |
| OCC1(Cc2ccccc2)CCCN(Cc2cnn(-c3ccccc3)c2)C1 (stereo not drawn) | inactive |
| CCOc1ccccc1CN1CCC(n2nccc2NC(=O)CCc2ccccc2)CC1 | inactive |
| CCCOc1cccc(C(=O)NCCNC(=O)c2ccco2)c1 | inactive |
| Brc1ccc(CN2C3=NCCCN3c3ccccc32)cc1 | inactive |
| Cc1[nH]n(C)c(=O)c1C(=O)c1c(-c2c(Cl)cccc2Cl)noc1C | inactive |
